# Laboratory results published in ChEMBL document CHEMBL2218924, “A broad activity screen in support of a chemogenomic map for kinase signalling research and drug discovery” (Biochem J, 2013).
# Assays:
# [1] = biological target: T1, Ephrin type-A receptor 3 (Homo sapiens) (UniProt P29320); settings: at 10 µM
# T1 sequence (whole entry): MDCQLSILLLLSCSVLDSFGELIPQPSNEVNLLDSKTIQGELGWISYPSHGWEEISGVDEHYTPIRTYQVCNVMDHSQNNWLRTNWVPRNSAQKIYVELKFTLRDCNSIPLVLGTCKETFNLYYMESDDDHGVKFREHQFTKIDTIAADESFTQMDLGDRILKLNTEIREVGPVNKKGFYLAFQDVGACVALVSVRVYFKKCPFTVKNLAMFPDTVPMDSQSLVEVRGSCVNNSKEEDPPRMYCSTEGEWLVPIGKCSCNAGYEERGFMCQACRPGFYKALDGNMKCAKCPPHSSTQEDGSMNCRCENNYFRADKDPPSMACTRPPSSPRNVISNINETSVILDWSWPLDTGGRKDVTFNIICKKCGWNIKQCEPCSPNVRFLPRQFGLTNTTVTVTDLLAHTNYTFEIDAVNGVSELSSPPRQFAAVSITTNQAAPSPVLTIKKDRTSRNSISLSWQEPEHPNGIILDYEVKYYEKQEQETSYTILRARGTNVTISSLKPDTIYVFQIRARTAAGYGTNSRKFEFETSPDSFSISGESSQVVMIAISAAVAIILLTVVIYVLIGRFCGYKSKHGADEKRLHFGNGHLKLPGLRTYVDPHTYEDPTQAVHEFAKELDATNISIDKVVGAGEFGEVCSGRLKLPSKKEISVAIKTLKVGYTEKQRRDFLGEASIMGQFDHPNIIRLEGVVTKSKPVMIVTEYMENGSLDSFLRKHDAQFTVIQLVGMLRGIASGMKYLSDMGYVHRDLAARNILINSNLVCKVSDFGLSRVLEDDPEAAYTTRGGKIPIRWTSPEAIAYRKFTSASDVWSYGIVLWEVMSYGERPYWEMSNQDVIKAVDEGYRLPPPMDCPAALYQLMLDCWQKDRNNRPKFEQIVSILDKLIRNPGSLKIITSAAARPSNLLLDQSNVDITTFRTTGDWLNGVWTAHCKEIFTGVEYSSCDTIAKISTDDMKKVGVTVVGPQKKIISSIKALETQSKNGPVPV
# [2] = biological target: Ephrin type-A receptor 5 (Homo sapiens) (UniProt P54756); settings: at 1 µM
# [3] = biological target: T2, Ephrin type-A receptor 8 (Homo sapiens) (UniProt P29322); settings: at 10 µM
# T2 sequence (whole entry): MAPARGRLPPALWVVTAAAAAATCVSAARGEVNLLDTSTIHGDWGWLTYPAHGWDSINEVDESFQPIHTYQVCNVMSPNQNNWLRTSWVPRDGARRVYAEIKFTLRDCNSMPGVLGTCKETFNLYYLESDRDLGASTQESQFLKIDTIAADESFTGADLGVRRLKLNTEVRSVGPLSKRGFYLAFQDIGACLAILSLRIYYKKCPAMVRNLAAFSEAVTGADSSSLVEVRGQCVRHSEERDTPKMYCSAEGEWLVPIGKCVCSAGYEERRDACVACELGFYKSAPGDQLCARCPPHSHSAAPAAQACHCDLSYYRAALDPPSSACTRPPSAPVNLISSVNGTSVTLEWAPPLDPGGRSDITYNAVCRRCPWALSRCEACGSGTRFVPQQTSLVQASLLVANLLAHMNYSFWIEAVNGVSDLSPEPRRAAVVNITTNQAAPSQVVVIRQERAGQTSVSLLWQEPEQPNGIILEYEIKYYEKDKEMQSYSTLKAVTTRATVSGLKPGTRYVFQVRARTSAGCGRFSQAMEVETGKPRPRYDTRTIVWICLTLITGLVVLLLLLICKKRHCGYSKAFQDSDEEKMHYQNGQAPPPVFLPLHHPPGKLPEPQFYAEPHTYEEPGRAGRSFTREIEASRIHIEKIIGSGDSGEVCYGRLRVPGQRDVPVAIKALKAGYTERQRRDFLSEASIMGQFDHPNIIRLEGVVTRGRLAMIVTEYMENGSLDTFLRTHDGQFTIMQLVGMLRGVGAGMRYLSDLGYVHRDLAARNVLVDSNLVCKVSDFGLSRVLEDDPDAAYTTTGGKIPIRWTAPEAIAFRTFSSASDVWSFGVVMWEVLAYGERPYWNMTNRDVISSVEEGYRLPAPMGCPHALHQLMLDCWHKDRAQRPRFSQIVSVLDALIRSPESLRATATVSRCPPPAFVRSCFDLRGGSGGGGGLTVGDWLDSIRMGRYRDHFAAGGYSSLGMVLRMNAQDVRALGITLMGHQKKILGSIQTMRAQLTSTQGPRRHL
# [4] = biological target: T3, Ephrin type-B receptor 2 (Homo sapiens) (UniProt P29323); settings: at 1 µM
# T3 sequence (whole entry): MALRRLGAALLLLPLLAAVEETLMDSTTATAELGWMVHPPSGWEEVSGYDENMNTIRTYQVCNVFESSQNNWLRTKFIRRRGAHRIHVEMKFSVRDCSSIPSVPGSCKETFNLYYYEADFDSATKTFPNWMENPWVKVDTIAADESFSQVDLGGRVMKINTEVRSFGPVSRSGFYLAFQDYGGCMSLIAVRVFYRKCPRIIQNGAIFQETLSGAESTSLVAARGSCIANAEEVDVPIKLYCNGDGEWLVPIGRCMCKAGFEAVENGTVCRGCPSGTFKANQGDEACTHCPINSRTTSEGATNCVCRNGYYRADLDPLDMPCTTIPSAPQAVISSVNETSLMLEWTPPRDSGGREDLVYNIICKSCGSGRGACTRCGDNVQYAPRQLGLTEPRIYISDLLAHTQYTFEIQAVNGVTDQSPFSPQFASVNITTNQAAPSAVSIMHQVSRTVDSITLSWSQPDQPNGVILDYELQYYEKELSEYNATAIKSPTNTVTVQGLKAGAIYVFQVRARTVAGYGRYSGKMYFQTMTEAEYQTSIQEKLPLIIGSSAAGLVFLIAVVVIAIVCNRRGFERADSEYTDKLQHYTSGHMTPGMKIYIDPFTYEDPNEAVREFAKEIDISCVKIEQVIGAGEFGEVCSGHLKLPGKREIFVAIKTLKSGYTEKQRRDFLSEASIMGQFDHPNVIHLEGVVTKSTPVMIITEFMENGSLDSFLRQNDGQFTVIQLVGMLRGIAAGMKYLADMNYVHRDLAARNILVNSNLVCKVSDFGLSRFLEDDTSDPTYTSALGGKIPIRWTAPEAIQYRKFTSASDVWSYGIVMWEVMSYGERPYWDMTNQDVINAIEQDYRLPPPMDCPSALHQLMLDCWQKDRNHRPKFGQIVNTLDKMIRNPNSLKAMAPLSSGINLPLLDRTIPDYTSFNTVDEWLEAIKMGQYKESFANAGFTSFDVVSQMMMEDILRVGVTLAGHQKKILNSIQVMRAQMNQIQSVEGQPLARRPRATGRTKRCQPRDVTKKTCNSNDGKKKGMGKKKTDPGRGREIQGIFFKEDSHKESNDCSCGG
# [5] = biological target: T3, Ephrin type-B receptor 2 (Homo sapiens); settings: at 10 µM
# [6] = biological target: T4, Ephrin type-B receptor 3 (Homo sapiens) (UniProt P54753); settings: at 1 µM
# T4 sequence (whole entry): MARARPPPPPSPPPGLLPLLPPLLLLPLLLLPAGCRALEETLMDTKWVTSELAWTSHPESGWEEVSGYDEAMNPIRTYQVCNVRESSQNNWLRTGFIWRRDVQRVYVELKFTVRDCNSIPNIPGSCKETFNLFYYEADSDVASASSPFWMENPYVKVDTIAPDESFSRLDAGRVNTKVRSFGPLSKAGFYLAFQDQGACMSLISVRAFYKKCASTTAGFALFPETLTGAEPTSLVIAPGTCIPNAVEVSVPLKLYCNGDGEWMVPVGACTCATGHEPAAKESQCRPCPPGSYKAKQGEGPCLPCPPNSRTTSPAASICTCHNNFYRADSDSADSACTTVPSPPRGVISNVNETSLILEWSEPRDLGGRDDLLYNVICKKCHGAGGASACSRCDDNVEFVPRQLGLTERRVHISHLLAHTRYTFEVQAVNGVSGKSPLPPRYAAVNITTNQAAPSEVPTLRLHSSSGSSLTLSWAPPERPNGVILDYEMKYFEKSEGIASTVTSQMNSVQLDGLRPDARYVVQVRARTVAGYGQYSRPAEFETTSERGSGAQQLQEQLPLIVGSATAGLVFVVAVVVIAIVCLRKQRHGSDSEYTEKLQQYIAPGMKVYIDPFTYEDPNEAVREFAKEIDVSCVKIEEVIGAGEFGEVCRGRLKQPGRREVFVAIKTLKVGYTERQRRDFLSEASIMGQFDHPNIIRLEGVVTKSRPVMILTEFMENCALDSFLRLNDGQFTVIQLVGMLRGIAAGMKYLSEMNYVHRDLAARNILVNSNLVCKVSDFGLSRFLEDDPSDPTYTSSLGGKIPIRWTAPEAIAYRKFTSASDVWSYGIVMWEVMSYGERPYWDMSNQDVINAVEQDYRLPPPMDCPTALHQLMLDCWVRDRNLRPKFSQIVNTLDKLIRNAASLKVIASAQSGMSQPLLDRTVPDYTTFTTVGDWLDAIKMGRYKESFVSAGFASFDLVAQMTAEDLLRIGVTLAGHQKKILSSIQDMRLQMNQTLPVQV
# [7] = biological target: T4, Ephrin type-B receptor 3 (Homo sapiens); settings: at 10 µM
# [8] = biological target: T5, Ephrin type-B receptor 4 (Homo sapiens) (UniProt P54760); settings: at 1 µM
# T5 sequence (whole entry): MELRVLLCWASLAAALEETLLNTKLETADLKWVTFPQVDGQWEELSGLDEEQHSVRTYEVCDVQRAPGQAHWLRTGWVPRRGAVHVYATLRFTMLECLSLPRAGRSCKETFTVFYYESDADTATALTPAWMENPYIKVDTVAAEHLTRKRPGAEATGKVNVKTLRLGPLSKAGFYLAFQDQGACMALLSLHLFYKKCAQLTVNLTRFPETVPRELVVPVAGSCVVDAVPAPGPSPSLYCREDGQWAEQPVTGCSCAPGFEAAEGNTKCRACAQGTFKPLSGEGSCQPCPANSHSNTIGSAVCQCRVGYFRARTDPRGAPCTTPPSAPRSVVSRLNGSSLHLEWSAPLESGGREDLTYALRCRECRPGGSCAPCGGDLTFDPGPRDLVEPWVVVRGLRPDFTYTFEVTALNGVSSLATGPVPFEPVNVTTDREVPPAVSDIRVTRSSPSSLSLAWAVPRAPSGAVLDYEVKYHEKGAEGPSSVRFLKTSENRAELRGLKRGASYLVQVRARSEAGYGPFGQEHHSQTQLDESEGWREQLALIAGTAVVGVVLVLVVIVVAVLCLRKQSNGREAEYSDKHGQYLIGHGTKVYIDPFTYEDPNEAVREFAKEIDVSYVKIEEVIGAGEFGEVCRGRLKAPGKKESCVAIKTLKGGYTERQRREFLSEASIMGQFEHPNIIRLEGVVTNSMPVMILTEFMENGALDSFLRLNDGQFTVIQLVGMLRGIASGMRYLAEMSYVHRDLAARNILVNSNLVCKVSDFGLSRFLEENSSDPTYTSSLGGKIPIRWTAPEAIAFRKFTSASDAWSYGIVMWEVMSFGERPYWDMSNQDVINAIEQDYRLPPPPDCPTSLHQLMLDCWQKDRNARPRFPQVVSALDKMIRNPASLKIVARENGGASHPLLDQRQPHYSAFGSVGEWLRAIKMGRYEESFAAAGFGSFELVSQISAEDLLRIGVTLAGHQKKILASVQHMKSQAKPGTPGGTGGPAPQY
# [9] = biological target: T5, Ephrin type-B receptor 4 (Homo sapiens); settings: at 10 µM
# [10] = biological target: Receptor tyrosine-protein kinase erbB-4 (Homo sapiens) (UniProt Q15303); settings: at 1 µM
# [11] = biological target: Receptor tyrosine-protein kinase erbB-4 (Homo sapiens) (UniProt Q15303); settings: at 10 µM
# [12] = biological target: Focal adhesion kinase 1 (Homo sapiens) (UniProt Q05397); settings: at 1 µM
# Focal adhesion kinase 1 (Homo sapiens), sequence (Q05397 2-1052 limits assumed): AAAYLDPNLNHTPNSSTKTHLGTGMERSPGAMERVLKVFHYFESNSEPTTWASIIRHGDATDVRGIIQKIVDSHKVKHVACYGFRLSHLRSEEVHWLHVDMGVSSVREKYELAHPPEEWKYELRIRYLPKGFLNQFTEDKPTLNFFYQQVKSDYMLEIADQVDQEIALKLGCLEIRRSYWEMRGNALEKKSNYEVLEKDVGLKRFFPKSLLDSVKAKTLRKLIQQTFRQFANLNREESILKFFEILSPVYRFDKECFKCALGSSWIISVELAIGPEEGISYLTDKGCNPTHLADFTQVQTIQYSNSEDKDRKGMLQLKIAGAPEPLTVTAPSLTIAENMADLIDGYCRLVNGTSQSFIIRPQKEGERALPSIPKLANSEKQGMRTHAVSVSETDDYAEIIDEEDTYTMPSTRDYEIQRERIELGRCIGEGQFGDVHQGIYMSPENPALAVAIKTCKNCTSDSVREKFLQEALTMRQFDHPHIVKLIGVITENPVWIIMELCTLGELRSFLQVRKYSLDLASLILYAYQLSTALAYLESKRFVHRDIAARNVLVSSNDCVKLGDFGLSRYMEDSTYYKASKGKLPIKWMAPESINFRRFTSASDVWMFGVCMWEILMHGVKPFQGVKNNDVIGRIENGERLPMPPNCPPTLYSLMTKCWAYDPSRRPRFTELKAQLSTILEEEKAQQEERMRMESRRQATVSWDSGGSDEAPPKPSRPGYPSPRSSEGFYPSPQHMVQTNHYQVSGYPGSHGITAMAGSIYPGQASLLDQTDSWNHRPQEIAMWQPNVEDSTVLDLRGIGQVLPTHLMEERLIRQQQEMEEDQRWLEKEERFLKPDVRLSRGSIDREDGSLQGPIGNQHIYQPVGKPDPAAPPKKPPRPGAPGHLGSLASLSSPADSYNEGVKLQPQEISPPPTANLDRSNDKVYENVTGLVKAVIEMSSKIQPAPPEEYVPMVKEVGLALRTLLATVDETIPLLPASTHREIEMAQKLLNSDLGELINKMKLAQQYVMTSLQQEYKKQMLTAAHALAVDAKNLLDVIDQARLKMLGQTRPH
# Receptor tyrosine-protein kinase erbB-4 (Homo sapiens), sequence (Q15303 whole entry): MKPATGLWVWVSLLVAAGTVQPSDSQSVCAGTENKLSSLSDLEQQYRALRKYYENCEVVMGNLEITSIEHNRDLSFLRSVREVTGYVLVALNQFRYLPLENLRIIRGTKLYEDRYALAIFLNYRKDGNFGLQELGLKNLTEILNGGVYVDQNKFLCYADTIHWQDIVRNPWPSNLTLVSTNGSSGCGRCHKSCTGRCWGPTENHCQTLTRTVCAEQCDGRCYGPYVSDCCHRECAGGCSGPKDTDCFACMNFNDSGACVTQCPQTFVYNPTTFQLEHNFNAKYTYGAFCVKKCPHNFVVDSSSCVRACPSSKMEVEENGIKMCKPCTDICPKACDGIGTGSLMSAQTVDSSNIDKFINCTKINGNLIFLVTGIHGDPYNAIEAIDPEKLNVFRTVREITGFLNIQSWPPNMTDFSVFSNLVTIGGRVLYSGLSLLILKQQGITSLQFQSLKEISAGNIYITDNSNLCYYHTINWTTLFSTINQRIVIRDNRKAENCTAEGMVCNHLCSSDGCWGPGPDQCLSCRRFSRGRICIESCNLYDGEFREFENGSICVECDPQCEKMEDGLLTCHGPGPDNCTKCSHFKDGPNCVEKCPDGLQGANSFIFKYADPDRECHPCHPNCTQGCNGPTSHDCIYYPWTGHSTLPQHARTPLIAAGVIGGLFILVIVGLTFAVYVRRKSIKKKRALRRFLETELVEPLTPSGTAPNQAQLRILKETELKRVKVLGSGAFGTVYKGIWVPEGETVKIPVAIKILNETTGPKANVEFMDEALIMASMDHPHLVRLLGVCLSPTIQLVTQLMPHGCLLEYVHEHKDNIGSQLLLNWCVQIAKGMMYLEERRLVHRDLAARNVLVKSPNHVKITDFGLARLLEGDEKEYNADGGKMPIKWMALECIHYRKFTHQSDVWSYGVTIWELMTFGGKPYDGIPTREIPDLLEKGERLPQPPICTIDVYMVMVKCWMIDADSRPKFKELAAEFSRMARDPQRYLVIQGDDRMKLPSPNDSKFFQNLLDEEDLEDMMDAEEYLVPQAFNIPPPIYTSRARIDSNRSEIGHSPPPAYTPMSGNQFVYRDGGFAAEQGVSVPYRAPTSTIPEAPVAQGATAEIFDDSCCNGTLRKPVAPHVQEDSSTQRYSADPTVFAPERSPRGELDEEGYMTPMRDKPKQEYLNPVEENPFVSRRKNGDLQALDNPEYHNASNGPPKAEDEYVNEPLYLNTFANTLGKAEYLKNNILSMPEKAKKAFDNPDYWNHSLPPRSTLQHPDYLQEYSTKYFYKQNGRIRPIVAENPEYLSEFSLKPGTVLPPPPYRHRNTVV
# Ephrin type-A receptor 5 (Homo sapiens), sequence (P54756 whole entry): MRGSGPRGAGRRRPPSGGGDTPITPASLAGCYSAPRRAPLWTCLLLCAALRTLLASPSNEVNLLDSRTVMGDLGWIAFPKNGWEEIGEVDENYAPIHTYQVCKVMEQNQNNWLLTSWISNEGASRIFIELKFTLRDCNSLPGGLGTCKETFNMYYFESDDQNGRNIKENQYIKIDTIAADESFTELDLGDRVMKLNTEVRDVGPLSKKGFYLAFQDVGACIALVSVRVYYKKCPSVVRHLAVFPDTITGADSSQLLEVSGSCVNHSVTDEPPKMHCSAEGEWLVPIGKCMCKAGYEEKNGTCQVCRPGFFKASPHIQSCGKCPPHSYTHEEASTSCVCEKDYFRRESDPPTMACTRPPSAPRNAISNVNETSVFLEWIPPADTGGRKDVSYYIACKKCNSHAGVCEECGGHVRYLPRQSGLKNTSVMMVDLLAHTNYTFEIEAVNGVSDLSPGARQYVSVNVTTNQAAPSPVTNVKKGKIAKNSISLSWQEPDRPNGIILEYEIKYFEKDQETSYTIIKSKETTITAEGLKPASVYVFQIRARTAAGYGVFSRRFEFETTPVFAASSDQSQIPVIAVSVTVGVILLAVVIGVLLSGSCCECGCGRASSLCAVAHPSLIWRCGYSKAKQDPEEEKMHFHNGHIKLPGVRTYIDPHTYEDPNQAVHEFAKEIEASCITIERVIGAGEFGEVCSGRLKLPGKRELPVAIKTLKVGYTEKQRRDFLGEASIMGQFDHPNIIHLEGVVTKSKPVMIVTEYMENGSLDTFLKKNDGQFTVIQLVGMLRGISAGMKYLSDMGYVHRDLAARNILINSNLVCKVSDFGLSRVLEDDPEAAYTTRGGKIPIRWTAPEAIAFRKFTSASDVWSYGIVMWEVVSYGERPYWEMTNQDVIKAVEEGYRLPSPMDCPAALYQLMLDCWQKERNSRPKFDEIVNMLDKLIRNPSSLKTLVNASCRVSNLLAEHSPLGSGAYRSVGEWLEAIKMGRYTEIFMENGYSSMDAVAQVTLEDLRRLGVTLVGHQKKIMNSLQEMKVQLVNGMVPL
compound,measurement,setting,value
COc1ccc(COc2ccc(Cc3cnc(N)nc3N)cc2OC)cc1,residual activity,[1],78%
same,residual activity,[2],111%
same,residual activity,[3],110%
same,residual activity,[4],108%
same,residual activity,[5],129%
same,residual activity,[6],114% (inactive)
same,residual activity,[7],110%
same,residual activity,[8],99%
same,residual activity,[9],113%
same,residual activity,[10],99%
same,residual activity,[11],70%
same,residual activity,[12],115%
